Compounds with a hit are over-represented: about 1.2% of the library has one in this group of screens.
IL1B NFkB pot: enhancers of NFkB p65 translocation in HUVEC – imaging, IL-1B stimulus, high-content imaging, primary screen | HUVEC IL-1B NFkB p65 nuclear translocation imaging | activation, % at 2 µM | 0.3% of 94,000 active | AID 819, 2007;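 active means activation above 40%, about the mean plus 3 SD, also judged a hit on visual image review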;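 further: percent activation is computed from the nuclear over cytoplasmic p65 intensity ratio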
IL1B NFkB inh: inhibitors of IL-1B driven NFkB p65 nuclear import, primary screen, imaging, HUVEC, IL-1B stimulus, high-content imaging; HUVEC IL-1B NFkB p65 nuclear translocation imaging; inhibition, % at 2 µM; 0.43% of 94,000 active; AID 796, 2007;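 active means inhibition above about 30% together with a positive call from visual inspection of the well image, limit read from the data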;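 further: nuclear over cytoplasmic p65 intensity ratio measured by imaging; 0% = IL-1B stimulated DMSO wells and 100% = unstimulated DMSO wells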
IL1B cytotox: cytotoxicity in IL-1B stimulated HUVEC, primary screen, cytotoxicity control for IL-1B NFkB translocation project, imaging, Hoechst nuclear count, IL-1B stimulus; HUVEC cell count loss; cell count reduction, % at 2 µM; 0.41% of 94,000 active;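 active means cell count reduction more than 3 SD above the screen-wide mean, cut at about 70% in these data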;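 further: normalized per plate to untreated control cells as the no-loss baseline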
Smad3 inh: Smad3/FoxH1 peptide binding inhibitors, primary screen, biochemical, TR-FRET | TR-FRET Smad3/Dy647-FoxH1 peptide binding, europium anti-His | inhibition, % at 25 µM | 0.29% of 88,000 active;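 active means compounds that reduce the energy-transfer binding signal between the protein and its labelled peptide by more than half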;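 further: 0% = Smad3 plus labelled peptide maximal FRET and 100% = peptide-only background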
Target sequence (P84022 whole entry, looked up): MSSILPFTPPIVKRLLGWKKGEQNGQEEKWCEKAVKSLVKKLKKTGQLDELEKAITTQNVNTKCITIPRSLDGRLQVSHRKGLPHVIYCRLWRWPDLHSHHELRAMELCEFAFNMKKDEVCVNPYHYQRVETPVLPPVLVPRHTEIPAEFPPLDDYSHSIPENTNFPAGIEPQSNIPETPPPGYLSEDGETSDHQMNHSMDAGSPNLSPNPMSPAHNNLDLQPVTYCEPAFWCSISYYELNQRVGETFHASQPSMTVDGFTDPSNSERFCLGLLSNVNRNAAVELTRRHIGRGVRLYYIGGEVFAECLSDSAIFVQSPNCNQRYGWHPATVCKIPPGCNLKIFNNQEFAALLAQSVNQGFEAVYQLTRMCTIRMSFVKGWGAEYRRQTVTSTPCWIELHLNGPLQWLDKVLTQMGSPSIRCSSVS
An asterisk follows results filed as active; . = no result given; [ ] = remark or other dose.

SMILES	IL1B NFkB pot	IL1B NFkB inh	IL1B cytotox	Smad3 inh
CCN(CCC(=O)Nc1ccc(Br)c(C)c1)Cc1ccccc1	-50	50*	-5	-4
CN(Cc1cc(C(C)(C)C)cc(Br)c1O)Cc1cc(C(C)(C)C)cc(Br)c1O	.	.	.	96*
CCc1ccc(Nc2ncccc2C#N)cc1	85*	-84	-4	.
COc1ccnc(Oc2ccccc2)c1C(=O)N/C=N/OCc1ccc(F)cc1Cl	-14	14	95*	.
Cc1nc(SCC(=O)N2CCN(c3ccccc3)CC2)c2c(=O)n(C)c(=O)n(C)c2n1	.	.	.	6
O=C(OCC1CC(c2ccccc2)=NO1)c1ccc(Cl)cc1 (stereo not drawn)	50*	-50	18	.
FC(F)Oc1ccc(NC(=S)NCc2ccccc2)cc1Cl	-30	30*	-18	.
COc1ccc(OC)c(C2C3=C(CCCC3=O)Nc3c2c(=O)n(C)c(=O)n3C)c1 (stereo not drawn)	22	-22	86*	1
Nc1ncnc2c1ncn2[C@H]1O[C@@H](CO)[C@H](O)[C@H]1N	.	.	.	-12
O=C(CCC(=O)Nc1nnc(C2CCCCC2)s1)NCC1CCCO1 (stereo not drawn)	-2	2	0	81*
CC(Oc1ccccc1)C(=O)NCc1cccnc1 (stereo not drawn)	7	-7	-10	16
O=C(O)c1[nH]c(=O)[nH]c(=O)c1CN1CCCCC1	.	.	.	-5
Clc1ccc(-c2nnc(SCc3ccon3)o2)c(Cl)c1	-4	4	70*	14
COc1ccc(N=CC2=C(Nc3ccc(OC)cc3)c3c(C)nn(-c4ccccn4)c3CC2)cc1	.	.	.	19
CCOC(=O)C1C(=O)Nc2nc(C)nn2C1c1ccccc1 (stereo not drawn)	84*	-84	10	7
CCOC(=O)C(Cc1ccccc1)NC(C)=O (stereo not drawn)	-16	16	92*	10
COCc1cc(C)c2c(N)c(C#N)sc2n1	-31	31*	21	-6
C[C@@]1(CO)[C@H](O)CC[C@]2(C)[C@@H]1CC[C@H]1C[C@H]3C[C@]12CC[C@@]3(O)COC(=O)CN	.	.	.	-3
Cc1ccc2ccccc2c1CSc1nc(N)nc2c1ncn2CC(C)C	.	.	.	4
O=C(CCn1c(=S)[nH]c2ccccc2c1=O)N1CCN(c2ccccn2)CC1	.	.	.	8
C=CCC(NCc1ccco1)c1ccc(OC)c(OC)c1 (stereo not drawn)	-2	2	4	2
Cc1nc(NC(=O)c2ccc(F)cc2)sc1C(=O)Nc1ccc2c(c1)CCC2	2	-2	-1	.
O=C(O)CCNCC(=O)O	.	.	.	-1
Cc1ccc(Nc2nc(-c3c(C)nc4ccccn34)cs2)cc1	-34	34*	34	.
CCC(C)NC(=O)CSc1nnc(-c2cc(-c3ccc(C)cc3)nc3ccccc23)n1N (stereo not drawn)	73*	-73	0	.
SMILES	IL1B NFkB pot	IL1B NFkB inh	IL1B cytotox	Smad3 inh
COc1ccc(N2C(=O)C3CCCN3C2c2ccccc2F)cc1 (stereo not drawn)	51*	-51	0	5
CCOC(=O)c1cc2c(=O)n3ccccc3nc2n(CCCOC)c1=NC(=O)c1cccnc1	44*	-44	0	19
COc1ccc2ccccc2c1/C=C/C(=O)c1ccccc1	.	.	.	-18
CC(=O)Nc1nc(C)c(C(C)=O)s1	25	-25	-19	-2
COc1ccccc1C(=O)Nc1nnc(-c2ccc3c(c2)CCCC3)o1	-53	53*	-14	-6
Cc1c(CN(C)C)c2c(n1C)C(=O)c1ccc(Br)cc1-2	5	-5	-18	-2
COc1ccc(NC(=O)C2CCN(S(C)(=O)=O)CC2)cc1	-43	42*	-130	15
C=CCSc1nnc(-c2ccc(Cl)cc2Cl)o1	-10	10	4	-3
CCOC(=O)c1c(NC(=O)C2CCCO2)sc(C(=O)OC(C)(C)C)c1C (stereo not drawn)	-99	99*	19	-2
COc1ccc2[nH]c(C)c(CN3CCCC(C)C3)c(=O)c2c1 (stereo not drawn)	.	.	.	-12
Cc1cc(N2CCOCC2)cc(C)[n+]1[O-]	40*	-40	-31	-1
Cc1cccc(NC(=S)NNC(=S)NCc2ccccc2)c1	-7	6	14	-9
Clc1ccccc1OCc1nc(-c2ccccn2)no1	-1	1	10	3
COc1ccc(-c2nnc3ccc(SCC(=O)N4CCN(c5ccccc5)CC4)nn23)cc1OC	.	.	.	13
C/C(=N\Nc1nc(C)cc(=O)[nH]1)C(=O)O	.	.	.	-10
Oc1ccc(-n2cnnn2)cc1	-2	2	89*	12
COc1ccc(NCc2c(O)ccc3ccccc23)cc1	.	.	.	28
Cc1cc2ccccc2c[n+]1CC(O)C[n+]1cc2ccccc2cc1C	.	.	.	-9
CSCC[C@@H](C(=O)O)N(C)C	.	.	.	2
COc1ccc(NC(=O)C2CCN(S(=O)(=O)c3ccc(OC)c(OC)c3)CC2)cc1	-1	1	1	5
O=C(CSC1=NCCN1)c1ccccc1	.	.	.	13
Fc1ccccc1C(c1nnnn1C1CCCC1)N1CCN(Cc2ccccc2)CC1 (stereo not drawn)	-77	77*	88*	-20
C[C@@H](CCC[C@@H]1SC[C@H]2NC(=O)N[C@@H]12)C(=O)O	.	.	.	7
S=c1[nH]nc(-c2cc(-c3ccco3)[nH]n2)n1-c1ccccc1	-35	35*	-4	-11
Cn1c(COc2ccccc2)nnc1SCc1nc2ccccc2[nH]1	-1	1	-1	94*
SMILES	IL1B NFkB pot	IL1B NFkB inh	IL1B cytotox	Smad3 inh
Cc1cc2ccccc2n1CCNC(=O)c1cccs1	-59	59*	37	10
Cc1ccc(S(=O)(=O)N=Nc2c(O)[nH]c3ccccc23)cc1	24	-24	-57	-4
Clc1ccc(-n2cnnn2)cc1	3	-3	2	-7
N[C@@H](Cc1cccc([N+](=O)[O-])c1)C(=O)O	.	.	.	12
CCCn1c(NCc2ccccn2)nc2ccccc21	-96	96*	92*	-1
Cc1c(Cl)cccc1NC(=O)C[C@H]1Sc2ccccc2NC1=O	.	.	.	3
O=C(O)[C@H]1CCCN1Cc1cc2ccccc2c2ccccc12	.	.	.	0
Cc1onc(-c2ccccc2Cl)c1C(=O)Nc1cc(=O)n(C)c(=O)n1C	-18	18	89*	.
CN(c1ccccc1C(=O)Nc1ccc(S(=O)(=O)N2CCCC2)cc1)S(C)(=O)=O	2	-2	-104	7
O=C(CCc1nc2ccccc2[nH]1)Nc1ccc2c(c1)OCO2	-43	44*	0	13

Screening results: PubChem BioAssay, several laboratories
